PubChem BioAssay (Tox21)
Records with an inconclusive call do not appear. Activity calls are given as the source filed them. Unless noted, calls come from the whole dose curve; as a rule, active = well fitted curve in the direction sought with a large enough effect in the repeat runs; inconclusive = weak or mixed curves; inactive = no such curve, though single readings can be large; an effect the other way counts as inactive or inconclusive. Non-standard residues stand in square brackets, D forms with d. Residues, ends and D or L forms follow the SMILES beside them. *: point of attachment. Sta = CC(C)C[C@H](N)[C@@H](O)CC(=O)O; Isovaleryl = CC(C)CC(=O)*

Legend:
[1] = qHTS assay to test for compound auto fluorescence at 535 nm (green) in HEK293 cells (AID 720680)
[2] = qHTS assay to test for compound auto fluorescence at 460 nm (blue) in HEK293 cell free culture (AID 720681)
Summary of the method: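 Compounds were added to cell-free DMEM with 10% FBS and fluorescence read directly. The blue channel used 405 nm excitation and 460 nm emission, with triamterene as the reference fluorophore.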

[3] = qHTS assay to test for compound auto fluorescence at 535 nm (green) in HEK293 cell free culture (AID 720682)
Summary of the method: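 DMEM + 10% FBS, cell-free; cpd or DMSO pinned in; Ex485/Em535 read; output as fluorescein-equivalent signal.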

[4] = qHTS assay to test for compound auto fluorescence at 590 nm (red) in HEK293 cell free culture (AID 720683)
Summary of the method: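 Cell-free wells of DMEM with 10% FBS received compound, and intrinsic fluorescence was read at excitation/emission 540/590 nm. Values expressed as equivalence to Rose Bengal sodium.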

[5] = qHTS assay to test for compound auto fluorescence at 590 nm (red) in HepG2 cell free culture (AID 720684)
Summary of the method: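 Compound was pinned into wells holding MEM with 10% FBS and no cells, and red fluorescence was read at Ex/Em 540/590 nm. Signal is expressed as auto fluorescence equivalency relative to Rose Bengal sodium.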

[6] = qHTS assay to test for compound auto fluorescence at 460 nm (blue) in HepG2 cell free culture (AID 720685)
Summary of the method: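 Compound (23 nL) or DMSO pinned into cell-free MEM with 10% FBS; blue fluorescence read at 405/460 nm excitation/emission, expressed as auto-fluorescence equivalency to triamterene.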

[7] = qHTS assay to test for compound auto fluorescence at 535 nm (green) in HepG2 cell free culture (AID 720686)
[8] = qHTS assay to test for compound auto fluorescence at 460 nm (blue) in HepG2 cells (AID 720687)
Summary of the method: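 HepG2 cells in MEM with 10% FBS, attached overnight at 37 C, were exposed to compound or DMSO for 1 hr at 37 C, 5% CO2. Blue fluorescence was read at 405/460 nm, with triamterene as reference fluorophore.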

[9] = qHTS assay to identify small molecule antagonists of the glucocorticoid receptor (GR) signaling pathway - cell viability counter screen (AID 720693); note: nearly all actives have a fitted effect of over 55% in size
[10] = qHTS assay to identify small molecule antagonists of the androgen receptor (AR) signaling pathway - cell viability counter screen (AID 743033; note: nearly all actives have a fitted effect of over 45% in size)
[11] = target: Glucocorticoid receptor (Homo sapiens) (UniProt P04150); assay: qHTS assay to identify small molecule agonists of the glucocorticoid receptor (GR) signaling pathway (AID 720691; active = well fitted activation curve with a large enough effect in the signal ratio in the repeat runs, not every such curve was filed as active; the % refers to the signal ratio)
Summary of the method: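 Reporter read-out: fluorescence intensity following 2 h room-temperature LiveBLAzer B/G FRET substrate loading. Prior step: GR-bla HeLa cells held 4 h, then treated 18 h at 37 C.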

[12] = target: Glucocorticoid receptor (Homo sapiens) (UniProt P04150); assay: qHTS assay to identify small molecule antagonists of the glucocorticoid receptor (GR) signaling pathway (AID 720692; active = well fitted inhibition curve with a large enough effect in the signal ratio in the repeat runs, not every such curve was filed as active; the % refers to the signal ratio)
Summary of the method: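 Dexamethasone (5 nM final) stimulated a stably integrated GRE-beta-lactamase reporter in HeLa cells during 18 h co-incubation with compounds; signal was quantified as fluorescence intensity of B/G FRET substrate after 2 h.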

[13] = qHTS assay for identifying genotoxic compounds that show differential cytotoxicity against isogenic chicken DT40 cell lines with known DNA damage response pathways - wild type cell line (AID 743012); note: nearly all actives have a fitted effect of over 60% in size
Summary of the method: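 Using parental DT40 (300 cells/well), compounds delivered in DMSO incubate 40 h at 37 C/5% CO2. CellTiter-Glo reagent then stands 30 min at room temperature, and luminescence gives cell viability.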

[14] = qHTS assay for identifying genotoxic compounds that show differential cytotoxicity against isogenic chicken DT40 cell lines with known DNA damage response pathways - Rev3 mutant cell line (AID 743014); note: nearly all actives have a fitted effect of over 55% in size
[15] = qHTS assay for identifying genotoxic compounds that show differential cytotoxicity against isogenic chicken DT40 cell lines with known DNA damage response pathways - Rad54/Ku70 mutant cell line (AID 743015); note: nearly all actives have a fitted effect of over 60% in size
[16] = qHTS assay to identify small molecule antagonists of the androgen receptor (AR) signaling pathway using the MDA cell line - cell viability counter screen (AID 743041; note: nearly all actives have a fitted effect of over 45% in size)
Summary of the method: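 MDA-kb2 AR-luc cells (MMTV-luciferase, AR/GR responsive) treated with compounds plus R1881 agonist for 16 h at 37C. CellTiter-Fluor added at 15.5 h; fluorescence read after 30 min in the same wells.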

Measured: Potency

Sequence of Glucocorticoid receptor (Homo sapiens) (P04150 whole entry, looked up): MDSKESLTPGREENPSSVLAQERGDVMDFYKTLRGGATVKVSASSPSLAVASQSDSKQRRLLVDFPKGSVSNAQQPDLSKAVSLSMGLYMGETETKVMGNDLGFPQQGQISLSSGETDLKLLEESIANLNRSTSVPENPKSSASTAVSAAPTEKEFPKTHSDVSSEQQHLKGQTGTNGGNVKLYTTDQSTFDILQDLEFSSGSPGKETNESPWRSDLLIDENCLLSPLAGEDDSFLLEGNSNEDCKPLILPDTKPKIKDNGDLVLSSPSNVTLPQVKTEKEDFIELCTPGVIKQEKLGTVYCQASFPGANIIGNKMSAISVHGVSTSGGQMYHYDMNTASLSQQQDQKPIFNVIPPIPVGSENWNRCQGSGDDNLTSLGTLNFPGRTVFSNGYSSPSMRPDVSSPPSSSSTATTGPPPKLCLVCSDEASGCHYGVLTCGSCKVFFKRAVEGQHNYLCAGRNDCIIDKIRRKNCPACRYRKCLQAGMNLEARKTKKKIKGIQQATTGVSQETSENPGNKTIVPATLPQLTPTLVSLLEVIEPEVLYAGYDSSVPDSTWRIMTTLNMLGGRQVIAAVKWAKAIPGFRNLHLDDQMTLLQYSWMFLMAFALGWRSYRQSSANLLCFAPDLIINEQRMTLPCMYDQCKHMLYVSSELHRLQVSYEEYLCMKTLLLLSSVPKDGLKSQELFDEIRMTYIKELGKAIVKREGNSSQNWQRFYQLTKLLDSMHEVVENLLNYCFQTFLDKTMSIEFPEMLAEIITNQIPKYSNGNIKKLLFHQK

CCOC(=O)COc1ccc2c(C)c(CCN(CC)CC)c(=O)oc2c1Cl
not listed: [11] | [12] | [13] | [14] | [15] | [16]
inactive: all other assays above

Cc1cc(O)c(Cl)cc1C
not listed: [7]
inactive: all other assays above

CCCCN(CCCC)CCCCCCN(CCCC)CCCC
not listed: [9] | [11] | [12] | [13]
inactive: all other assays above

C=C(C)C(=O)OCCOC1CC2CC1C1C=CCC21 (stereo not given)
inactive: [1] | [2] | [3] | [4] | [5] | [6] | [7] | [8] | [16]

CC(C)CC(=O)N[C@H](C(=O)N[C@H](C(=O)N[C@@H](CC(C)C)[C@@H](O)CC(=O)N[C@@H](C)C(=O)N[C@@H](CC(C)C)[C@@H](O)CC(=O)O)C(C)C)C(C)C (Isovaleryl-VV[Sta]A[Sta]-OH)
not listed: [11] | [12] | [13] | [14]
inactive: all other assays above

O=c1c(O)c(O)c1=O
not listed: [7]
inactive: all other assays above

CC/C=C\CCCCCCCCCCOC(C)=O
not listed: [7]
inactive: all other assays above

CC(C)(C)OC(=O)c1ccccc1C(=O)O
not listed: [9] | [10] | [11] | [12]
inactive: all other assays above

CC(C)C[P+](C)(CC(C)C)CC(C)C
not listed: [9] | [11] | [12]
inactive: all other assays above

O=S(=O)(O)CC(O)CCl (stereo not given)
not listed: [10] | [11] | [12] | [13]
inactive: all other assays above
